Active and inactive are the calls of the source. How the source made its calls: active means hit-call score of the fitted dose curve at least 0.9, where 1 is the maximum; inactive means score below 0.9.

Data on one compound can be found in PubChem BioAssay AID2284076 (EPA ToxCast).

For the assay, the target named is human EphA1 Receptor Tyrosine Kinase, EPHA1 (gene 2041) (UniProt P21709). Description: ERF_FR_ENZ_hEPHA1: Eurofins (ERF) Enzymatic Radiometric [Km ATP] KinaseProfiler LeadHunter Assay for human EphA1 Receptor Tyrosine Kinase. As to the method: ERF_FR_ENZ_hEPHA1 is a biochemical, single-readout assay that uses extracted gene-proteins in a cell-free assay. Measurements were taken 0.5 hour after chemical dosing in a 96-well plate. See EphA1 Human RTK Kinase Enzymatic HTRF Assay [Km ATP], Cerep.ERF_FR_ENZ_hEPHA1 is an assay component calculated from the ERF_FR_ENZ_hEPHA1 assay. It is designed to measure enzyme activity using a type of enzyme reporter as detected by fluorescence intensity with HTRF technology.Data from the assay component ERF_FR_ENZ_hEPHA1 was analyzed at the assay endpoint, ERF_FR_ENZ_hEPHA1, in the positive analysis fitting direction relative to DMSO as the negative control and baseline of activity. Using a type of enzyme reporter, loss-of-signal activity can be used to understand changes in enzymatic activity as they relate to gene EPHA1. To generalize the intended target to other relatable targets, this assay endpoint is annotated to the kinase intended target family, where the subfamily is receptor tyrosine kinase.
Sequence of human EphA1 Receptor Tyrosine Kinase, EPHA1 (gene 2041) (P21709 whole entry, looked up): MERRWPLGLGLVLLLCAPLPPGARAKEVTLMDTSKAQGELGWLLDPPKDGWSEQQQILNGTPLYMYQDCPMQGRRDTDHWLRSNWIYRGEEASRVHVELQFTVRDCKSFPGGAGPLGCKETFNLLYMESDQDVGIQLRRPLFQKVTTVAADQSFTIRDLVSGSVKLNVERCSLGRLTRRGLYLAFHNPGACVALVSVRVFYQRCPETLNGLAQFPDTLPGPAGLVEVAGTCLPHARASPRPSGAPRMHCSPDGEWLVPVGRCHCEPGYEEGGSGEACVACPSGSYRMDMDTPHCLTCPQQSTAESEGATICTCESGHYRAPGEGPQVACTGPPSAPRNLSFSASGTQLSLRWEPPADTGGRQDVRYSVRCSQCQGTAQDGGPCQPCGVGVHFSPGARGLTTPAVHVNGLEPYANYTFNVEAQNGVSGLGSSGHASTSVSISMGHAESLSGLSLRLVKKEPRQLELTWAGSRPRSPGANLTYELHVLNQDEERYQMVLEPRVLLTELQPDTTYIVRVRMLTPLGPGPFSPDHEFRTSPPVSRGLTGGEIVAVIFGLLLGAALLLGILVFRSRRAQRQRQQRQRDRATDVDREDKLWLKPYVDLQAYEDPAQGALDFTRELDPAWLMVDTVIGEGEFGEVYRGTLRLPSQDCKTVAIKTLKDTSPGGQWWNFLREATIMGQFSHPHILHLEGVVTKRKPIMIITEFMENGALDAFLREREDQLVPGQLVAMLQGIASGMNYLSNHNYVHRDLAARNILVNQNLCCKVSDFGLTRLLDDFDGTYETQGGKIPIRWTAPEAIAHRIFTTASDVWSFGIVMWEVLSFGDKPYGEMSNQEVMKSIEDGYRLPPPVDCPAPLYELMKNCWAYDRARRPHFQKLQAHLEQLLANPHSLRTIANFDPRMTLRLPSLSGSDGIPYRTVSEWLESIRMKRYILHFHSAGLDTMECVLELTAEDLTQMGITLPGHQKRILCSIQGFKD
EphA1 (h) is incubated with 8 mM MOPS pH 7.0, 0.2 mM EDTA, 250 uM […], 10 mM MgAcetate and [gamma-33P]-ATP (specific activity and concentration as required). The reaction is initiated by the addition of the Mg/ATP mix. After incubation for 40 minutes at room temperature, the reaction is stopped by the addition of phosphoric acid to a concentration of 0.5%. […]
As to `O=C(/C=C/c1ccc(O)cc1)CC(=O)/C=C/c1ccc(O)cc1`, the compound was classed as inactive.
